Data: the supplement of paper PMC9588786
± gives the standard deviation of the averaged measurements.

System: HT-1080
Assay: relative cell viability with RSL3 co-treatment (fraction of control); higher = stronger protection from RSL3-induced ferroptosis (higher viability)
Conditions: 10 µM
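Also: viability read as CCK-8 absorbance at 450 nm in cells co-exposed to the GPX4 inhibitor RSL3, relative to a 0.01% DMSO vehicle control.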

## O=C1NC(=O)C(c2cnc3ccccn23)=C1c1cn2c3c(cc(F)cc13)CN(C(=O)N1CCCCC1)CC2
  relative cell viability: 0.577 ± 0.015

## CC(=O)Nc1nc(C)c(-c2ccc(Cl)c(S(=O)(=O)NCCO)c2)s1
  relative cell viability: 0.603 ± 0.057

## CO[C@H]1C[C@@H]2CC[C@@H](C)[C@@](O)(O2)C(=O)C(=O)N2CCCC[C@H]2C(=O)O[C@H]([C@H](C)C[C@@H]2CC[C@@H](OC(=O)C(C)(CO)CO)[C@H](OC)C2)CC(=O)[C@H](C)/C=C(\C)[C@@H](O)[C@@H](OC)C(=O)[C@H](C)C[C@H](C)/C=C/C=C/C=C/1C
  relative cell viability: 0.367 ± 0.11

## COc1nccc(-c2c(-c3ccc(F)cc3)ncn2C2CCC(O)CC2)n1 (stereo not drawn)
  relative cell viability: 0.667 ± 0.16

## N#CC[C@H](C1CCCC1)n1cc(-c2ncnc3[nH]ccc23)cn1
  relative cell viability: 0.897 ± 0.083

## COCCOc1cnc2ccn([C@H](C)c3nnc4c(F)cc(-c5cnn(C)c5)cn34)c(=O)c2c1
  relative cell viability: 0.7767 ± 0.0058

## N#CC(=C(/N)Sc1ccccc1N)/C(C#N)=C(\N)Sc1ccccc1N
  relative cell viability: 0.84 ± 0.017

## Cc1cc(Nc2nc(N[C@@H](C)c3ccc(F)cc3)c(C#N)cc2F)n[nH]1
  relative cell viability: 0.29 ± 0.017

## COc1cc(N2CCC(N(C)C)CC2)ccc1Nc1ncc(Cl)c(Nc2ccccc2P(C)(C)=O)n1
  relative cell viability: 0.36 ± 0.082

## CCn1c(N)c(C(=O)NC)c(=O)c2ccc(C#CC(C)(O)COC)nc21 (stereo not drawn)
  relative cell viability: 0.89 ± 0.16

## COc1cc2ncnc(Nc3ccc(O)c(Br)c3)c2cc1OC
  relative cell viability: 0.8167 ± 0.0058

## O=C(NCCCNc1nc(Nc2cccc(NC(=O)N3CCCC3)c2)ncc1I)c1cccs1
  relative cell viability: 0.657 ± 0.011

## COc1cc(F)c(F)c(Nc2ccc(I)cc2F)c1NS(=O)(=O)C1(C[C@H](O)CO)CC1 [Refametinib (RDEA119, Bay 86-9766)]
  relative cell viability: 0.92 ± 0.01

## C#Cc1cccc(Nc2ncnc3cc(OC)c(OCCCCCCC(=O)NO)cc23)c1
  relative cell viability: 0.793 ± 0.046

## Oc1ccc(-c2nc(-c3ccc(F)cc3)c(-c3ccncc3)[nH]2)cc1
  relative cell viability: 0.717 ± 0.05

## COc1cc2ncnc(Oc3ccc(CC(=O)Nc4cnn(C(C)C)c4)cc3)c2cc1OC
  relative cell viability: 0.643 ± 0.33

## CC(C)(O)CNc1ncc(-c2ccnc(Nc3ccnc(Cl)c3)n2)c(CC2CC2)n1
  relative cell viability: 0.503 ± 0.031

## O=C(NOCC1CC1)c1ccc(F)c(F)c1Nc1ccc(I)cc1Cl
  relative cell viability: 0.693 ± 0.2

## O=c1ccc2ccc(O)c(O)c2o1 [Daphnetin]
  relative cell viability: 0.85 ± 0.017

## O=C(/C=C/c1ccc2ccccc2n1)c1ccncc1
  relative cell viability: 0.64 ± 0.075

## FC(F)c1nc2ccccc2n1-c1nc(N2CCOCC2)nc(N2CCOCC2)n1
  relative cell viability: 0.723 ± 0.14

## Cc1ccccc1CN1C2=NCCN2C(=O)C2=C1CCN(Cc1ccccc1)C2 [TIC10 Analogue]
  relative cell viability: 0.62 ± 0.079

## C[C@H]1[C@H](C)CC[C@]2(C(=O)O)CC[C@]3(C)C(=CC[C@@H]4[C@@]5(C)C[C@@H](O)[C@H](O)[C@@](C)(CO)[C@@H]5CC[C@]43C)[C@H]12 [Asiatic Acid]
  relative cell viability: 0.58 ± 0.14

## CN1CCN(c2ccc(Nc3cc(-c4cccc(-n5ccc6cc(C7CC7)cc(F)c6c5=O)c4CO)cn(C)c3=O)nc2)CC1
  relative cell viability: 0.763 ± 0.067

## Cn1c(Nc2ccc(C(F)(F)F)cc2)nc2cc(Oc3ccnc(-c4ncc(C(F)(F)F)[nH]4)c3)ccc21
  relative cell viability: 0.593 ± 0.091

## Cn1cnc2c(F)c(Nc3ccc(Br)cc3F)c(C(=O)NOCCO)cc21
  relative cell viability: 0.827 ± 0.097

## COc1cc(CCc2cc(NC(=O)c3ccc(N4CC(C)NC(C)C4)cc3)n[nH]2)cc(OC)c1 (stereo not drawn)
  relative cell viability: 0.673 ± 0.14

## CCN1/C(=C/C(C)=O)Sc2ccc(OC)cc21
  relative cell viability: 0.76 ± 0.1

## NC(=O)c1ncn([C@@H]2O[C@H](CO)[C@@H](O)[C@H]2O)c1N [AICAR (Acadesine)]
  relative cell viability: 1.03 ± 0.011

## COCC(=O)NC/C=C/c1ccc2ncnc(Nc3ccc(Oc4ccc(C)nc4)c(C)c3)c2c1
  relative cell viability: 0.647 ± 0.095

## CN1CCN(c2nc(C3=C(c4c[nH]c5ccccc45)C(=O)NC3=O)c3ccccc3n2)CC1 [Sotrastaurin]
  relative cell viability: 0.903 ± 0.042

## Oc1ccc(Nc2nc(-c3ccc(Cl)cc3)cs2)cc1
  relative cell viability: 0.66 ± 0.095

## OCCn1cc(-c2cnc3nnn(Cc4ccc5ncccc5c4)c3n2)cn1
  relative cell viability: 0.813 ± 0.09

## CN1CCN(c2ccc3nc(-c4c(N)c5c(F)cccc5[nH]c4=O)[nH]c3c2)CC1 [Dovitinib (TKI-258) Dilactic Acid]
  relative cell viability: 0.563 ± 0.25

## CNC(=O)c1ccc(C)c(-n2c(C)cc(OCc3ccc(F)cc3F)c(Br)c2=O)c1
  relative cell viability: 0.747 ± 0.067

## CCOc1ccn(-c2ccc(F)cc2)c(=O)c1C(=O)Nc1ccc(Oc2ccnc(N)c2Cl)c(F)c1
  relative cell viability: 0.51 ± 0.092

## Cc1c[nH]c2nc(Nc3ccc(N4CCN(C)CC4)c(F)c3)nc(-c3cccc(CC#N)c3)c12
  relative cell viability: 0.123 ± 0.1

## NC(=O)Nc1cc(-c2cccc(F)c2)sc1C(=O)N[C@H]1CCCNC1
  relative cell viability: 0.55 ± 0.01
